What all share (design): scale not given: direction of the effect not stated beside the values
In experiment [1] the target is Protein translocase subunit SecA (Escherichia coli (strain K12)) (UniProt P10408). The experiment can be described thus: Assay to Identify E. coli SecA ATPase Inhibitors. The settings on record: 30 µM. The class given is functional.
Experiment [2] concerns the target T1, Ubiquitin-activating enzyme e1, putative (Leishmania donovani (strain BPK282A1)) (UniProt E9BSI1).
T1 sequence (whole entry): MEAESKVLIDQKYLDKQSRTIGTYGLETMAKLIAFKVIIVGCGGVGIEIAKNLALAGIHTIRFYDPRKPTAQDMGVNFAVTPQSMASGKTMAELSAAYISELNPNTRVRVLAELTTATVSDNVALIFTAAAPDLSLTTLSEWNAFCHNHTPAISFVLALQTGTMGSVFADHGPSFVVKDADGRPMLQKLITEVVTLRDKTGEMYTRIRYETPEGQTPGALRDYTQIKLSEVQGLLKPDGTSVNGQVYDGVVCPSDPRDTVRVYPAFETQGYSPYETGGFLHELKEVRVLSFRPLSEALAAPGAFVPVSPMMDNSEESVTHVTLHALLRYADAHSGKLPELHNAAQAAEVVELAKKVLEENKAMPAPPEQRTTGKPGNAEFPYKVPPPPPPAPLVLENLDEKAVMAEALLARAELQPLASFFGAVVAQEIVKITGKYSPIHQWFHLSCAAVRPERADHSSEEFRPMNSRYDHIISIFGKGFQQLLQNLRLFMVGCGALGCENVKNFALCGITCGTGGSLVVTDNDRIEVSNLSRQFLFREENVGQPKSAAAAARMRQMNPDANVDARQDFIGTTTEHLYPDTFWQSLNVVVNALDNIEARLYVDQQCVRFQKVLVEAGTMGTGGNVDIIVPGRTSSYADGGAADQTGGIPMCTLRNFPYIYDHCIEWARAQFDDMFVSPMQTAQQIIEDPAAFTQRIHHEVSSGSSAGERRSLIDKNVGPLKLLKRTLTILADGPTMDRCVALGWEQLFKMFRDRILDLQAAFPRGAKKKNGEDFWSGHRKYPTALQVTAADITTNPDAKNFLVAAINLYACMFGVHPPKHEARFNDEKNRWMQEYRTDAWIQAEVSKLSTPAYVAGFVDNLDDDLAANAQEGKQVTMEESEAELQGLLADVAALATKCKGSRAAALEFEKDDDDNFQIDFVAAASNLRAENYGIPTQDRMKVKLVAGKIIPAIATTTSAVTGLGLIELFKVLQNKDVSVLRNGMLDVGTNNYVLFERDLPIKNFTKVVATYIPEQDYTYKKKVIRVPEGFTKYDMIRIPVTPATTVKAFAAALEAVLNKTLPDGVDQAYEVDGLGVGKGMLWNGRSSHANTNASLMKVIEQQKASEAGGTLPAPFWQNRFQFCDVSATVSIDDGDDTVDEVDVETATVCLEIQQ
Nature of the experiment: Leishmania donovani Ubiquitin Activating Enzyme (LdE1). As to conditions: 30 µM. The format is functional.

The target in experiment [3] is AMP-activated protein kinase, AMPK (Homo sapiens) (UniProt P54646+O43741+P54619+Q9UGJ0+Q9Y478+Q13131+Q9UGI9). Nature of the experiment: AMP-dependent Kinase enzyme assay. An in vitro enzyme assay that detects ADP turnover that is directly proportional to AMPK activity. This uses naive AMPK that is activated during the assay with MK-8722. The format is functional. The settings on record: 30 µM.

For experiment [4], the target named is Sialic acid-binding Ig-like lectin 9 (Homo sapiens) (UniProt Q9Y336). Nature of the experiment: Hs-Siglec9 ALPHAscreen SOP 20170721. As to conditions: 10 µM.
In another experiment the test system is Trypanosoma cruzi. The experiment can be described thus: Trypanosoma cruzi phosphomannomutase and mannose-1-phosphate guanylyltransferase assay. The class given is functional. The settings on record: 10 µM.
For experiment [5], the target named is T2, Arginase-2, mitochondrial (Homo sapiens) (UniProt P78540).
T2 sequence (whole entry): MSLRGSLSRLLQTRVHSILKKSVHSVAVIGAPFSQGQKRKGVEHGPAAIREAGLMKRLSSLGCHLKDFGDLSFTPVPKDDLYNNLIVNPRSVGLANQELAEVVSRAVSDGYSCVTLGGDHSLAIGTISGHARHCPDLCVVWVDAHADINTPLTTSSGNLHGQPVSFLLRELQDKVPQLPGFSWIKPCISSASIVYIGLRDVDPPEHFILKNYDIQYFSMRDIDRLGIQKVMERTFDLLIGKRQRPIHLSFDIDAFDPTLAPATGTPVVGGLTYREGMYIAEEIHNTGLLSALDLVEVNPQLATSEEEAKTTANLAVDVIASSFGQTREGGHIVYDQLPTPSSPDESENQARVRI
The experiment can be described thus: in vitro enzyme assay to detect the production of urea directly proportional to the activity of Arginase II. Note: in the data most compounds retested in dose-response had high values. The format is functional. The settings on record: 33.3 µM.

The target of experiment [6] is T3, Proteasome subunit beta (Trypanosoma cruzi) (UniProt O96673).
T3 sequence (whole entry): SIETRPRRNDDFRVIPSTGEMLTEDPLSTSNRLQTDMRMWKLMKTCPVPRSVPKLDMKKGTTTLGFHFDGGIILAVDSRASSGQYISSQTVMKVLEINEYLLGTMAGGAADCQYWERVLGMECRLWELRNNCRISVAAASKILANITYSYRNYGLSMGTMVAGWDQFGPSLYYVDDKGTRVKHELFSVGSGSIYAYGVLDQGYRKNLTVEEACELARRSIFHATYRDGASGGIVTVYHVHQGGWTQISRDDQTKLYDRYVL
Nature of the experiment: Trypanosoma cruzi proteasome chymotrypsin-like activity (TcProtChymo) assay. Note: in the data most compounds retested in dose-response had high values. The format is functional. As to conditions: 9.37 µM.

For another experiment, the species on record is Homo sapiens. Nature of the experiment: To identify inhibition of the IFN signalling (Jak-Stat) pathway via expression of an eGFP reporter gene under the control of an IFN-stimulated response element (ISRE) containing MxA promoter. The class given is functional. The settings on record: 30 µM.
The target in experiment [7] is T4, Tyrosyl-tRNA synthetase, putative (Trypanosoma cruzi (strain CL Brener)) (UniProt Q4DSP6).
T4 sequence (whole entry): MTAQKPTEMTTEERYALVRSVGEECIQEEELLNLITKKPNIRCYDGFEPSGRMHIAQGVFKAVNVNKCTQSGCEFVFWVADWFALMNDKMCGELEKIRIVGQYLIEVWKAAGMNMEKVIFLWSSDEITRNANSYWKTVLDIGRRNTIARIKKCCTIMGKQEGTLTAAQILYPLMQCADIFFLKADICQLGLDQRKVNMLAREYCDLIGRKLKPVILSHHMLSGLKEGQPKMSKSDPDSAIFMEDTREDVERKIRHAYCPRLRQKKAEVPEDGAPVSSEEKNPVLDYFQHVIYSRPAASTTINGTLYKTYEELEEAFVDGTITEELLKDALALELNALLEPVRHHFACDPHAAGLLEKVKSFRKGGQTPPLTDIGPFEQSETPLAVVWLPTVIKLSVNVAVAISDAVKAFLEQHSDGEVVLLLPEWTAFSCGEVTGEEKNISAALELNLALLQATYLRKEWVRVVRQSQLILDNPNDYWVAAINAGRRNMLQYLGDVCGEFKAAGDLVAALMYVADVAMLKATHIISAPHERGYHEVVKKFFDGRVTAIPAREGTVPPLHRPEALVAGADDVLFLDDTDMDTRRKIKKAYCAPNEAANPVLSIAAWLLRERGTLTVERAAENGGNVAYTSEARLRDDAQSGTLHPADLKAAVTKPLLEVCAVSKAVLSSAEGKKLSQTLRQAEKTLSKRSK
The experiment can be described thus: Trypanosoma cruzi tyrosyl tRNA synthetase (TcYRS) _High Tyrosine SOP. Note: in the data most compounds retested in dose-response had high values. The format is functional. As to conditions: 30 µM.

Experiment [8] addresses T4, Tyrosyl-tRNA synthetase, putative (Trypanosoma cruzi (strain CL Brener)). The experiment can be described thus: Trypanosoma cruzi tyrosyl tRNA synthetase (TcYRS) SOP. The class given is functional. The settings on record: 30 µM.
Experiment [9] addresses Chromo domain-containing protein 1 (Saccharomyces cerevisiae (strain ATCC 204508 / S288c) (Baker's yeast)) (UniProt P32657). Nature of the experiment: ScCHD-1 Enzyme Inhibition Assay. Note: in the data most compounds retested in dose-response had high values. The class given is functional. As to conditions: 30 µM.

Each structure is given as a SMILES string. For some of these results: Entries with a potency or affinity are not part of this list.

Sialic acid-binding Ig-like lectin 9 (Homo sapiens), sequence (Q9Y336 whole entry): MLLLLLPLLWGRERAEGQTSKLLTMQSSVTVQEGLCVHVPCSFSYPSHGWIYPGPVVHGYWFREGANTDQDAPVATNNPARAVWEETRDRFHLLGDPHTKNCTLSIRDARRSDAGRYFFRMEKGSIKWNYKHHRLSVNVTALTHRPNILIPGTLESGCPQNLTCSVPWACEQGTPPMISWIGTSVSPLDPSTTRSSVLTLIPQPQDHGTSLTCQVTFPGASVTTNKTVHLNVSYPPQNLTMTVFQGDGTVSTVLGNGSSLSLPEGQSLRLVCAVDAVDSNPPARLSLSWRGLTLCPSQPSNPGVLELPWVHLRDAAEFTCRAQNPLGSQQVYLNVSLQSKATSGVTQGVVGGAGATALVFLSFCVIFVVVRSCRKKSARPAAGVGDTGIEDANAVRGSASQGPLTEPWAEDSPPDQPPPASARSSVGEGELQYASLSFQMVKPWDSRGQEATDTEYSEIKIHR
Protein translocase subunit SecA (Escherichia coli (strain K12)), sequence (P10408 whole entry): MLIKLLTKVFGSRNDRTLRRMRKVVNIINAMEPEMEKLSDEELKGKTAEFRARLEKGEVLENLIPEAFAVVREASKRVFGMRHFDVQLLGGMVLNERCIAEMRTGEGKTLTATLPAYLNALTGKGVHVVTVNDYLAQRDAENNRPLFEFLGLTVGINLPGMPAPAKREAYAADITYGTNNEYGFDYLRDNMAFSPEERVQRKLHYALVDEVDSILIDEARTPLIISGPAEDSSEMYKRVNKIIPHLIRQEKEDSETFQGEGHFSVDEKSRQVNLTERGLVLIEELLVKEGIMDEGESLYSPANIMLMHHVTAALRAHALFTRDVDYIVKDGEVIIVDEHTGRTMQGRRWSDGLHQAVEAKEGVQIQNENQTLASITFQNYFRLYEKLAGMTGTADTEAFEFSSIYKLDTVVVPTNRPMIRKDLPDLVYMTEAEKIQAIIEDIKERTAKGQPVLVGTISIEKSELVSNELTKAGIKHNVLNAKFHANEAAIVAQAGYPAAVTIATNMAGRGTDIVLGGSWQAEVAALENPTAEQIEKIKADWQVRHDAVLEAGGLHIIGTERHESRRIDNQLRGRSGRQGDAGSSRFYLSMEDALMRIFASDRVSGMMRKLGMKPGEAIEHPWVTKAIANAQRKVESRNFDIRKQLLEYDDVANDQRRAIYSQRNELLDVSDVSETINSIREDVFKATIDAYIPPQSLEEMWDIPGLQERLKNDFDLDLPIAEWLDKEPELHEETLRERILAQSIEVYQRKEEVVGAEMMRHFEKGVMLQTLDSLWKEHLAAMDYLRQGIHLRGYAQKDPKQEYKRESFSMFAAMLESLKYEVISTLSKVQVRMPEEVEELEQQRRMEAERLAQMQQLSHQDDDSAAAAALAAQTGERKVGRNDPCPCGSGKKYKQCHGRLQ
Chromo domain-containing protein 1 (Saccharomyces cerevisiae (strain ATCC 204508 / S288c) (Baker's yeast)), sequence (P32657 whole entry, the tested form may be a part): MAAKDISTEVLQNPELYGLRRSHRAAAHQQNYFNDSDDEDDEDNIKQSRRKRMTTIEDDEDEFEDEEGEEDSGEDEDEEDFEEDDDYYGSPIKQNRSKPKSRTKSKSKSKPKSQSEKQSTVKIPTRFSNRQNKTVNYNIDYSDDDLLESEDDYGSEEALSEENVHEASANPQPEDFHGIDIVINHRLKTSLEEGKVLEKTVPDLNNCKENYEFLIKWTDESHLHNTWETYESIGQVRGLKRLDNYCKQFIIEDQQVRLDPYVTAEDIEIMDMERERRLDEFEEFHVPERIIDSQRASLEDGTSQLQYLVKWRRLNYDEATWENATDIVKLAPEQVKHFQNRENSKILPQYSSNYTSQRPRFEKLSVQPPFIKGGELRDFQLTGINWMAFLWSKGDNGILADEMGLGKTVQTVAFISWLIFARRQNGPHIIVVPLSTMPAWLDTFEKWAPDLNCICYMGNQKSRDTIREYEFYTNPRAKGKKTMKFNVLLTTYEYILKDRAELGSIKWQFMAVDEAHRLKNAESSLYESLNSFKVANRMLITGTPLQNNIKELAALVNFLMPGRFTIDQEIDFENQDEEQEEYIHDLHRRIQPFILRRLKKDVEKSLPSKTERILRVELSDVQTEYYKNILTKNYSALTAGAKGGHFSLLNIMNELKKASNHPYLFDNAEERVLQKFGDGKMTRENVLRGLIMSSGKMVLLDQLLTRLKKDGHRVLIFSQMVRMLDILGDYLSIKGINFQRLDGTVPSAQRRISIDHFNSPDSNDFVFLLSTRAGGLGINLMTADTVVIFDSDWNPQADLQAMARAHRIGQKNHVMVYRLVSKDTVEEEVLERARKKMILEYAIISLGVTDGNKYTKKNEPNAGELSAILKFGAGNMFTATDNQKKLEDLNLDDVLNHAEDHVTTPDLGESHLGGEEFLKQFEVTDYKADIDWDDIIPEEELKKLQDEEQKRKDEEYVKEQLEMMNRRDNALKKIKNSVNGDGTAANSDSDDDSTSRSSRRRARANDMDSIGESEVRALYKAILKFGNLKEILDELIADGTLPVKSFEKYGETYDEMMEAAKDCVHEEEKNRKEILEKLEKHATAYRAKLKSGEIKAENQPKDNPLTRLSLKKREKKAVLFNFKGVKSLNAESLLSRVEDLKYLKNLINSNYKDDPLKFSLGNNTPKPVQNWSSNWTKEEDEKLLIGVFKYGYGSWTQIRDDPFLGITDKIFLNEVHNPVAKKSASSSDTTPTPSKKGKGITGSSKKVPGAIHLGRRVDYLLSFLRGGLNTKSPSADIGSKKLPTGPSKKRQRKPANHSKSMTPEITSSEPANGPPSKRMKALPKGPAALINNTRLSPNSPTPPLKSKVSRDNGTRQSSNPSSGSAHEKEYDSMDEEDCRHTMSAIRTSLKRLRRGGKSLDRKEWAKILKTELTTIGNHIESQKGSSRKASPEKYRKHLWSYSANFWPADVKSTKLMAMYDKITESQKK

`CC(=O)NCCN1CCC(c2cccs2)CC1`: the Percent Effect in [1] was -3.79%; in experiment [2], 5.48%; in [3], 4.81%; in [4], 1.43%; in the experiment on Trypanosoma cruzi, 6.27%; in experiment [5], -1.36%. Further, the Percent Effect was 17.9% in [6]; 3.79% in the experiment filed under Homo sapiens; 2.15% in experiment [7]; 10% in experiment [8]; -6.86% in [9].

Regarding `Cc1ccc(-c2ncc(C(=O)NCCNC(=O)C(C)C)s2)c(C)c1`, the Percent Effect in experiment [1] was -2.93%; in experiment [2], 5.41%; in [3], -5.86%; in experiment [4] it was -1.89%; with Trypanosoma cruzi it was -3.87%; in [5], -2%. Moreover, the Percent Effect in experiment [6] was 2.52%; in the experiment filed under Homo sapiens, 15.8%; in experiment [7], 4.43%; in experiment [8] it was 11.1%; in experiment [9], -8.7%.

Consider `CCn1cnnc1C1CCN(C(=O)c2cnc(C3CC3)s2)CC1`, for which the Percent Effect in experiment [1] was -2.76%; in experiment [2], 17.7%; in experiment [3], -5.9%; in [4], 9.8%; in the experiment on Trypanosoma cruzi, 0.85%; in [5] it was -2.28%. Further, the Percent Effect in [6] was 3.52%; in the experiment listed under Homo sapiens, -10.4%; in [7], 6.4%; in experiment [8], 13.9%; in experiment [9] it was -4.8%.

For the molecule `CCS(=O)(=O)NC[C@]12COC[C@H]1CN(Cc1cccc(OC)c1)C2`, the Percent Effect in experiment [1] was -2.67%; in experiment [2] it was -2.7%; in [3], 2.37%; in experiment [4], 5.65%; in the experiment with Trypanosoma cruzi, 6.16%; in experiment [5], -4.14%. Further, the Percent Effect in experiment [6] came to 7.93%; in the experiment listed under Homo sapiens, 11.7%; in experiment [7], 0%; in experiment [8], 5.13%; in experiment [9], 14.6%.

Consider `CC(C)N(C)Cc1cnc2n1CCN(CCc1ccccc1)C2`, for which the Percent Effect in experiment [1] was -3.87%; in experiment [2] it was 5.41%; in experiment [3], 23.2%; in experiment [4], -2.38%; in the experiment with Trypanosoma cruzi, 0.586%; in [5], -2.92%. The Percent Effect in experiment [6] is 9.04%; in the experiment listed under Homo sapiens, -8.89%; in experiment [7] it was 6.93%; in experiment [8], 8.54%; in [9] it was 0.182%.

Consider `O=C(c1ccc(N2CCCC2)nn1)N1CCCC(n2cccn2)C1` (stereo unspecified), for which the Percent Effect in [1] is -6.6%; in experiment [2], 10.5%; in experiment [3], -3%; in experiment [4], -5.01%; with Trypanosoma cruzi it was -6.44%; in experiment [5], 5.4%. Further, the Percent Effect is 5.33% in [6]; -4.4% in the experiment listed under Homo sapiens; 4.43% in [7]; 3.7% in [8]; 1.12% in [9].

Consider `Cc1cnn(CCNCC(=O)NCc2ccccc2)c1`, for which the Percent Effect in experiment [1] is -0.968%; in [2] it was 5.26%; in [3], -2.33%; in [4], 11.4%; with Trypanosoma cruzi, 2.15%; in experiment [5] it was -4.68%. Besides, the Percent Effect is 0.0846% in experiment [6]; -25% in the experiment listed under Homo sapiens; 6.4% in [7]; 6.17% in [8]; 4.48% in [9].

As to `O=C(Cn1cc(C(=O)O)ccc1=O)NCc1ccc(F)c(Cl)c1`, the Percent Effect in [1] was -2.28%; in [2] it was 9.33%; in experiment [3], -1.08%; in experiment [4], -0.406%; in the experiment on Trypanosoma cruzi it was 4.91%; in [5] it was -6.87%. For the same molecule, the Percent Effect was 11.7% in [6]; 27% in the experiment filed under Homo sapiens; 4.23% in experiment [7]; 12.8% in experiment [8]; -7.6% in [9].

Consider `Cn1cc(CN2CCC3(CCCN(Cc4ccccn4)C3)CC2)cn1`, for which the Percent Effect in [1] was -1.45%; in experiment [2], -5.48%; in [3], -0.391%; in experiment [4], 0.486%; in the experiment on Trypanosoma cruzi it was 2.98%; in experiment [5], 1.2%. Further, the Percent Effect in experiment [6] is 4.54%; in the experiment listed under Homo sapiens, -10.8%; in experiment [7], 3.12%; in experiment [8], 1.24%; in experiment [9], 3.63%.

Take `Cc1cc(C)n(CC2CCCN2C(=O)CCCNc2ncccn2)n1` (stereo unspecified): the Percent Effect was -3.06% in [1]; 5.26% in experiment [2]; 1.29% in experiment [3]; 7.88% in [4]; 3.01% in the experiment on Trypanosoma cruzi; 1.15% in [5]. The Percent Effect in [6] is 5.68%; in the experiment filed under Homo sapiens it was -8.34%; in experiment [7], 6.37%; in experiment [8] it was 9.76%; in [9], -0.0349%.

On to `COc1ccc(CCN2CCC(N3CCN(C)C3=O)CC2)cc1`, for which the Percent Effect in experiment [1] is -6.17%; in experiment [2], 13%; in experiment [3] it was 0.0857%; in [4], 0.317%; with Trypanosoma cruzi, -1.87%; in [5] it was -4.98%. The Percent Effect is 8.45% in experiment [6]; 4.3% in the experiment filed under Homo sapiens; 4.85% in experiment [7]; 12.2% in [8]; -7.97% in [9].
